From PubChem
HT1080 IDH1KD tx: qHTS for induction of synthetic lethality in tumor cells producing 2HG: qHTS for the HT-1080-IDH1KD cell line; AID 686971, 2013; hit rate 2% among 360,000; Potency, µM (top dose mostly 46.1 µM), most hits filed as cytotoxic; HT-1080 IDH1 knockdown viability, ATP luminescence, 48 h
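Knockdown cells (IDH1KD HT-1080) received compounds 2 h after plating at 750 cells/well and were kept 48 h at 37 °C in 5% FBS RPMI. A CellTiter-Glo luminescence read gave % activity for curve fitting.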
TDP1 cell CPT: qHTS for Inhibitors of human tyrosyl-DNA phosphodiesterase 1 (TDP1): qHTS in cells in presence of CPT; Potency, µM (doses to about 46.2 µM), most hits filed as inhibitors; hit rate 12% among 420,000; AID 686979, 2013; chicken DT40 Tdp1-/-;hTDP1 cells + 20 nM CPT, ATP luminescence, 48 h; also: nearly all actives have a fitted effect of over 55% in size
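Chicken DT40 Tdp1-/- cells stably complemented with human TDP1 were seeded at 400 cells/well in medium containing 20 nM camptothecin, exposed to pin-transferred compounds, and grown at 37 °C for at least 48 hr. Viability was read as ATP luminescence.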
TDP1 cell noCPT: qHTS for Inhibitors of human tyrosyl-DNA phosphodiesterase 1 (TDP1): qHTS in cells in absence of CPT; DT40 Tdp1-/- hTDP1 cells, no CPT, ATP luminescence, 48 h; hit rate 15% among 420,000; Potency, µM (titrated, usually from 46.2 µM), usual class: inhibitors; also: nearly all actives have a fitted effect of over 55% in size
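A cellular qHTS used chicken DT40 cells lacking endogenous Tdp1 but carrying stably transfected human TDP1. Compounds were applied without camptothecin, and cell growth kinetics were judged by ATP-dependent luminescence after ≥48 hr.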
IL1B secr inh: qHTS for Inhibitors of Inflammasome Signaling: IL-1-beta AlphaLISA Primary Screen. THP-1 LPS/ATP IL-1B secretion, AlphaLISA, 16 h; active compounds read low. activity change, % at 57.5 µM. hit rate 4.7% among 360,000. AID 743279, 2014; in the data active = activity change below about -50%; inconclusive = mostly about -30% to -49%
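THP-1 cells pretreated 1 hr with compounds (up to 57.5 uM final), then stimulated with LPS (250 ng/mL final) plus ATP (1.25 mM final); secreted IL-1B measured by AlphaLISA after 16 hr, decreased signal indicating inhibition.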
HT1080-NT tox: qHTS for induction of synthetic lethality in tumor cells producing 2HG: qHTS for the HT-1080-NT fibrosarcoma cell line. HT-1080-NT fibrosarcoma viability, CellTiter-Glo ATP luminescence, 48 h. Potency, µM (highest dose often 46.1 µM), most hits filed as cytotoxic. hit rate 1.6% among 360,000;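 also: NT is the 2HG producing partner of a matched IDH1 knockdown line; nearly all actives have a fitted effect of over 55% in size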
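Toxicity toward the 2HG-producing NT line was scored as %Activity, normalised to DMSO and no-cell wells, from CellTiter-Glo luminescence after 48 hours' treatment.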
A number is an active result; i = inactive; ? = inconclusive; nt = no result given; [ ] = another dose, or the depositor's remark. An excerpt weighted towards active compounds, which were near 19% of everything screened. Unless noted, calls follow the shape of the dose curve; as a rule, active = well fitted curve in the direction sought with a large enough effect; inconclusive = small, poorly fitted or top-dose-only effect, or another doubt; inactive = no such curve, though single readings can be large; an effect the other way counts as inactive or inconclusive.

SMILES	HT1080 IDH1KD tx	TDP1 cell CPT	TDP1 cell noCPT	IL1B secr inh	HT1080-NT tox
CC1CCCN(CCOc2cccc(Oc3ccccc3)c2)C1 (configuration not stated)	i	26µM	?	i	?
Cc1cccc(NS(=O)(=O)c2ccc(OCC(=O)N3CCCC3)cc2)c1	i	i	i	i	i
Cc1cc2ncn(CCC(=O)NC(C)(C)C)c2cc1C	i	i	i	i	i
O=C(NCc1ccc(F)cc1)c1cc2ccccc2o1	i	i	i	i	i
CC(=O)c1ccc(NC(=O)CC(c2cccs2)N2Cc3ccccc3C2=O)cc1 (configuration not stated)	nt	i	?	nt	nt
CC(=O)Nc1ccc(S(=O)(=O)NCC2CCC(C(=O)NCCCN(C)Cc3ccccc3)CC2)cc1 (configuration not stated)	i	i	i	i	i
O=C(C1CC(=O)N(C2CCCC2)C1)N1CCN(c2cccc(Cl)c2)CC1 (configuration not stated)	i	18µM	23µM	i	i
CCc1noc(C)c1C(=O)OCC(=O)c1ccc(NC(C)=O)cc1F	i	?	21µM	i	i
CN(C)c1ccc(-c2nc(-c3ccccn3)no2)cc1[N+](=O)[O-]	nt	i	18.4µM	nt	nt
O=C1[C@@H]2[C@H]3CC[C@H](C3)[C@@H]2C(=O)N1CCCCN1CCN(c2ncccn2)CC1	nt	i	i	nt	nt
COc1cccc(C2=NOC(C(=O)NCc3cccs3)C2)c1 (configuration not stated)	21µM	21µM	15µM	i	?
CCOc1ccc(CCNC(=O)CCSCc2ccc(Cl)cc2)cc1OCC	nt	?	23.1µM	nt	nt
O=C(Nc1ccc(/C=C/c2nc3ccccc3o2)cc1)c1ccc(F)cc1	i	21µM	?	i	i
O=C(CCNC(=O)c1ccco1)Nc1ccc(Cl)c(C(F)(F)F)c1	i	i	i	i	i
O=C(c1ccccc1)N(Cc1ccccc1)Cc1ccccc1	i	?	?	i	i
CC(C)(C)c1ccc(S(=O)(=O)NCC(=O)N2CCN(Cc3ccccc3)CC2)cc1	i	?	?	i	i
Cc1ccc(-n2ncc3c(=O)n(CC(=O)N4CCN(c5ccccc5)CC4)cnc32)cc1	i	i	i	i	i
C=CCc1c(C)nc2nc(SCC(=O)Nc3ccc(C)c(C)c3)nn2c1C	nt	?	i	nt	nt
Cc1ccc(C(=O)OCCOc2cccc(Cl)c2)cc1S(=O)(=O)N1CCOCC1	i	?	?	i	i
CC(C)(C)OC(=O)NCCCC[C@H](NC(=O)c1nc[nH]c1C(=O)NCC(=O)OCc1ccccc1)C(=O)OC(C)(C)C	i	15µM	?	i	i
O=[N+]([O-])c1cc(C(F)(F)F)ccc1NCCCCNS(=O)(=O)c1ccc(Cl)cc1	?	13µM	15µM	-56	?
Cc1ccc(NC(=O)C2(S(=O)(=O)c3ccc(C)cc3)CC2)cc1	i	i	?	i	i
CCOC(=O)CNC=C(C(=O)OCC)C(=O)OCC	i	i	i	i	i
CNc1ccc(Br)cc(C(=O)/C=C/c2cccc(OC)c2)c1=O	?	13µM	7.3µM	-101	?
S=C(Nc1ccc(Cl)c(Cl)c1)NC1CCCCC1	?	?	18.4µM	-95.3	10µM
